Values joined by “and” are separate entries in the source; they are usually repeats but may differ in a detail not shown here. Identical values can stand only once. Results filed as inconclusive are left out. A call without a number means that no potency is given here. Active and inactive are the calls of the source. Calls come from the whole dose curve; as a rule, active = well fitted curve in the direction sought with a large enough effect; inconclusive = small, poorly fitted or top-dose-only effect, or another doubt; inactive = no such curve, though single readings can be large; an effect the other way counts as inactive or inconclusive.
Assays:
[1] = qHTS of pediatric cancer cell lines to identify multiple opportunities for drug repurposing: Primary screen for BT-37 cells (AID 1347094); details: BT-37 viability, CellTiter-Glo luminescence, 48 h; series mostly up to 57.3 µM; note: potency is the fitted concentration of half-maximal effect
Procedure, shortened: (§1)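 Viability was measured as metabolically active cells after 48 hours of treatment, read by CellTiter-Glo luminescence. Compounds were tested at multiple final concentrations, giving concentration-response curves.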

[2] = qHTS of pediatric cancer cell lines to identify multiple opportunities for drug repurposing: Primary screen for NB-EBc1 cells (AID 1347095); details: NB-EBc1 neuroblastoma viability, CellTiter-Glo luminescence, 48 h; series mostly up to 46 µM; note: potency is the fitted concentration of half-maximal effect
Procedure, shortened: as §1

[3] = qHTS of pediatric cancer cell lines to identify multiple opportunities for drug repurposing: Primary screen for Saos-2 cells (AID 1347097); details: Saos-2 viability, CellTiter-Glo ATP luminescence, 48 h; series mostly up to 46 µM; note: nearly all actives have a fitted effect of over 40% in size; note: potency is the fitted concentration of half-maximal effect
Procedure, shortened: as §1

[4] = qHTS of pediatric cancer cell lines to identify multiple opportunities for drug repurposing: Primary screen for SK-N-SH cells (AID 1347098); details: SK-N-SH viability, CellTiter-Glo luminescence, 48 h; series mostly up to 57 µM; note: nearly all actives have a fitted effect of over 65% in size; note: potency is the fitted concentration of half-maximal effect
Procedure, shortened: (§2)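 Cells (500-1,000/well) rested 5 h, then received compounds for 48 h; metabolically active cells were measured by CellTiter-Glo luminescence. Final concentrations spanned up to 46 µM (MIPE, 11-point) or 0.59 nM-46 µM (NPC, 8-point) in primary screens, 11-point in follow-ups.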

[5] = qHTS of pediatric cancer cell lines to identify multiple opportunities for drug repurposing: Primary screen for LAN-5 cells (AID 1347100); details: LAN-5 neuroblastoma viability, CellTiter-Glo luminescence, 48 h; series mostly up to 46 µM; note: potency is the fitted concentration of half-maximal effect
Procedure, shortened: (§3)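 Cells (500-1,000/well) in growth media were settled 5 h at 37 degrees C, then given compounds for 48 h. Viability was read as CellTiter-Glo luminescence. Primary runs used MIPE at 11 points (0.78 nM-46 µM) and NPC at 8 points (0.59 nM-46 µM); follow-ups used 11 points.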

[6] = qHTS of pediatric cancer cell lines to identify multiple opportunities for drug repurposing: Primary screen for BT-12 cells (AID 1347101); details: BT-12 viability, CellTiter-Glo luminescence, 48 h; series mostly up to 57.3 µM; note: nearly all actives have a fitted effect of over 25% in size; note: potency is the fitted concentration of half-maximal effect
Procedure, shortened: as §2

[7] = qHTS of pediatric cancer cell lines to identify multiple opportunities for drug repurposing: Primary screen for Rh18 cells (AID 1347102); details: Rh18 rhabdomyosarcoma viability, CellTiter-Glo luminescence, 48 h; series mostly up to 46 µM; note: nearly all actives have a fitted effect of over 65% in size; note: potency is the fitted concentration of half-maximal effect
Procedure, shortened: as §3

[8] = qHTS of pediatric cancer cell lines to identify multiple opportunities for drug repurposing: Primary screen for OHS-50 cells (AID 1347103); details: OHS-50 osteosarcoma viability, CellTiter-Glo luminescence, 48 h; series mostly up to 57.3 µM; note: nearly all actives have a fitted effect of over 40% in size; note: potency is the fitted concentration of half-maximal effect
Procedure, shortened: as §2

[9] = qHTS of pediatric cancer cell lines to identify multiple opportunities for drug repurposing: Primary screen for MG 63 (6-TG R) cells (AID 1347105); details: MG 63 (6-TG R) viability, CellTiter-Glo, 48 h; series mostly up to 46 µM; note: nearly all actives have a fitted effect of over 50% in size; note: potency is the fitted concentration of half-maximal effect
Procedure, shortened: as §1

[10] = qHTS of pediatric cancer cell lines to identify multiple opportunities for drug repurposing: Primary screen for control Hh wild type fibroblast cells (AID 1347106); details: Hh wild-type fibroblast viability, CellTiter-Glo luminescence, 48 h; series mostly up to 46 µM;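 note: a drop in luminescence marks cytotoxicity and a rise apparent proliferation; nearly all actives have a fitted effect of over 55% in size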
Procedure, shortened: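 Viability after 48 h compound treatment at 37C, 500-1,000 cells/well, read as ATP luminescence with CellTiter-Glo. Primary screens used 11-point (MIPE, 0.78 nM-46 µM) or 8-point (NPC, 0.59 nM-46 µM) final concentrations; follow-up screens used 11-point dilutions.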

[11] = qHTS of pediatric cancer cell lines to identify multiple opportunities for drug repurposing: Primary screen for Rh30 cells (AID 1347107); details: Rh30 rhabdomyosarcoma viability, CellTiter-Glo luminescence, 48 h; series mostly up to 46 µM; note: nearly all actives have a fitted effect of over 75% in size
Procedure, shortened: as §3

[12] = qHTS of pediatric cancer cell lines to identify multiple opportunities for drug repurposing: Primary screen for Rh41 cells (AID 1347108); details: Rh41 rhabdomyosarcoma viability, CellTiter-Glo luminescence, 48 h; series mostly up to 46 µM; note: nearly all actives have a fitted effect of over 70% in size; note: potency is the fitted concentration of half-maximal effect
Procedure, shortened: as §1

[13] = qHTS of pediatric cancer cell lines to identify multiple opportunities for drug repurposing: Primary screen for NB1643 cells (AID 1347099); details: NB1643 neuroblastoma viability, CellTiter-Glo luminescence, 48 h; series mostly up to 46 µM; note: nearly all actives have a fitted effect of over 50% in size; note: potency is the fitted concentration of half-maximal effect
Procedure, shortened: as §1

[14] = qHTS of pediatric cancer cell lines to identify multiple opportunities for drug repurposing: Primary screen for RD cells (AID 1347104); details: RD rhabdomyosarcoma viability, CellTiter-Glo luminescence, 48 h; series mostly up to 46 µM; note: nearly all actives have a fitted effect of over 55% in size; note: potency is the fitted concentration of half-maximal effect
Procedure, shortened: as §1

[15] = qHTS of pediatric cancer cell lines to identify multiple opportunities for drug repurposing: Confirmatory screen for NB1643 cells (AID 1347109); details: NB1643 neuroblastoma cell viability; series mostly up to 45.9 µM; note: nearly all actives have a fitted effect of over 45% in size; note: potency is the fitted concentration of half-maximal effect
Procedure, shortened: as §3

[16] = qHTS of pediatric cancer cell lines to identify multiple opportunities for drug repurposing: Confirmatory screen for A673 cells (AID 1347110); details: A673 Ewing sarcoma cell viability; series mostly up to 45.9 µM;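 note: potency is the fitted concentration of half-maximal effect; cells exposed to compound for 48 h before the viability read; nearly all actives have a fitted effect of over 65% in size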
Procedure, shortened: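 Concentration-response curves came straight from titrations: 11 points (0.78 nM to 46 µM) for MIPE and several concentrations (0.59 nM to 46 µM) for NPC in primary, 11 points in follow-up. Readout: ATP luminescence at 48 h.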

[17] = qHTS of pediatric cancer cell lines to identify multiple opportunities for drug repurposing: Confirmatory screen for SK-N-MC cells (AID 1347111); details: SK-N-MC cell viability; series mostly up to 45.9 µM;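 note: cells exposed to compound for 48 h before the readout; nearly all actives have a fitted effect of over 70% in size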; note: potency is the fitted concentration of half-maximal effect
Procedure, shortened: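 Metabolically active cells were quantified by ATP-dependent luminescence (CellTiter-Glo, 15 min at room temperature) following 48 h treatment. Cells had been plated at 500-1,000 per well and settled for 5 h beforehand.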

[18] = qHTS of pediatric cancer cell lines to identify multiple opportunities for drug repurposing: Confirmatory screen for BT-12 cells (AID 1347112); details: BT-12 rhabdoid tumor cells, viability; series mostly up to 45.9 µM; note: nearly all actives have a fitted effect of over 55% in size; note: potency is the fitted concentration of half-maximal effect
Procedure, shortened: as §3

[19] = qHTS of pediatric cancer cell lines to identify multiple opportunities for drug repurposing: Confirmatory screen for LAN-5 cells (AID 1347113); details: LAN-5 neuroblastoma cell viability; series mostly up to 45.9 µM; note: nearly all actives have a fitted effect of over 65% in size; note: potency is the fitted concentration of half-maximal effect
Procedure, shortened: as §3

[20] = qHTS of pediatric cancer cell lines to identify multiple opportunities for drug repurposing: Primary screen for U-2 OS cells (AID 1347096); details: U-2 OS viability, CellTiter-Glo luminescence, 48 h; series mostly up to 46 µM; note: nearly all actives have a fitted effect of over 50% in size
Procedure, shortened: as §3

| SMILES | Potency [1] | Potency [2] | Potency [3] | Potency [4] | Potency [5] | Potency [6] | Potency [7] | Potency [8] | Potency [9] | Potency [10] | outcome [11] | Potency [12] | Potency [13] | Potency [14] | Potency [15] | Potency [16] | Potency [17] | Potency [18] | Potency [19] | Potency [20] |
| --- | --- | --- | --- | --- | --- | --- | --- | --- | --- | --- | --- | --- | --- | --- | --- | --- | --- | --- | --- | --- |
| CC(C(=O)O)c1cccc(C(=O)c2ccccc2)c1 (stereo not given) | inactive | inactive | inactive | inactive | inactive | inactive | inactive | inactive | inactive | inactive | inactive | inactive | – | – | – | – | – | – | – | – |
| CC(C)(C)C(=O)Oc1ccc(S(=O)(=O)Nc2ccccc2C(=O)NCC(=O)O)cc1 | inactive | inactive | inactive | inactive | inactive | inactive | inactive | inactive | inactive | inactive | inactive | inactive | inactive | inactive | – | – | – | – | – | – |
| COC(=O)Nc1nc2ccc(C(=O)c3cccs3)cc2[nH]1 | 15.3 nM (active) and 276 nM (active) | 1 nM (active) and 84.1 nM (active) | 4.7 nM (active) and 94.4 nM (active) | inactive | 3.3 nM (active) and 119 nM (active) | – | inactive | 8.6 nM (active) and 309 nM (active) | – | inactive | inactive | – | – | – | 0.522 µM (active) | 0.147 µM (active) | 0.147 µM (active) | 0.522 µM (active) | 0.522 µM (active) | – |
| COc1ccc(CCN(C)CCCC(C#N)(c2ccc(OC)c(OC)c2)C(C)C)cc1OC (stereo not given) | inactive | inactive | inactive | inactive | inactive | inactive | inactive | inactive | inactive | inactive | inactive | inactive | inactive | inactive | – | – | – | – | – | – |
| Clc1ccc2nsnc2c1NC1=NCCN1 | inactive | inactive | inactive | inactive | inactive | inactive | inactive | inactive | inactive | inactive | inactive | inactive | inactive | inactive | 26.1 µM (active) | – | inactive | – | inactive | – |
| C[C@H]1c2cccc(O)c2C(O)=C2C(=O)[C@]3(O)C(O)=C(C(N)=O)C(=O)[C@@H](N(C)C)[C@@H]3[C@@H](O)[C@@H]21 | – | inactive | inactive | inactive | inactive | 24.3 µM (active) | inactive | inactive | inactive | inactive | inactive | inactive | inactive | inactive | – | – | – | – | – | – |
| N[C@@H](Cc1c[nH]c2ccc(O)cc12)C(=O)O | – | – | inactive | – | inactive | inactive | inactive | inactive | inactive | inactive | inactive | inactive | inactive | inactive | – | – | – | – | – | inactive |
| O=C1Cc2cc(CCN3CCN(c4nsc5ccccc45)CC3)c(Cl)cc2N1 | – | inactive | – | inactive | inactive | – | inactive | – | inactive | inactive | inactive | inactive | inactive | – | – | – | – | – | – | inactive |
| COc1cc2nc(N3CCN(C(=O)C4COc5ccccc5O4)CC3)nc(N)c2cc1OC (stereo not given) | – | inactive | – | 19.2 µM (active) | inactive | – | 26.4 µM (active) | 24.6 µM (active) | inactive | inactive | inactive | inactive | – | – | – | – | – | – | – | inactive |
| CC(C)(Oc1ccc(C2CC2(Cl)Cl)cc1)C(=O)O (stereo not given) | – | – | inactive | – | – | – | inactive | inactive | inactive | inactive | inactive | inactive | inactive | inactive | – | – | – | – | – | inactive |
| CC(C)C(=O)Nc1ccc([N+](=O)[O-])c(C(F)(F)F)c1 | – | inactive | 0.59 µM (active) | 12.1 µM (active) | inactive | 11 µM (active) | inactive | 24.6 µM (active) and 432 nM (active) | – | – | inactive | 11.8 µM (active) | – | – | inactive | 10.4 µM (active) | – | – | inactive | – |
| COc1ccccc1N1CCN(CC(O)COc2cccc3ccccc23)CC1 (stereo not given) | inactive | inactive | – | – | inactive | – | inactive | 15.5 µM (active) | inactive | inactive | inactive | – | inactive | inactive | – | – | – | – | – | – |
| O=C(c1ccc(OCCN2CCCCC2)cc1)c1c(-c2ccc(O)cc2)sc2cc(O)ccc12 | – | 20.9 µM (active) | 14.8 µM (active) | 13.7 µM (active) | 15 µM (active) | – | – | 27.6 µM (active) and 24.3 µM (active) | 26.6 µM (active) and 18.7 µM (active) | inactive | inactive | inactive | – | 23.7 µM (active) and 18.7 µM (active) | – | 20.8 µM (active) | 16.5 µM (active) | – | – | inactive |
| COc1cc2nc(N3CCN(C(=O)c4ccco4)CC3)nc(N)c2cc1OC | 24.3 µM (active) | inactive | – | 27.1 µM (active) | 14.8 µM (active) | – | – | – | inactive | inactive | inactive | inactive | 26.4 µM (active) | 29.6 µM (active) | – | – | – | – | – | – |
| OCCN1CCN(CCCN2c3ccccc3Sc3ccc(C(F)(F)F)cc32)CC1 | 13.7 µM (active) | – | – | 21.5 µM (active) and 19.4 µM (active) | – | 27.3 µM (active) | – | 24.3 µM (active) and 27.6 µM (active) | – | inactive | inactive | inactive | – | 18.7 µM (active) | – | – | – | – | – | inactive |
| NC(=O)NO | – | – | – | inactive | inactive | – | inactive | – | – | inactive | inactive | – | inactive | – | inactive | 0.414 µM (active) | inactive | inactive | inactive | inactive |
| OCCN(CCO)c1nc(N2CCCCC2)c2nc(N(CCO)CCO)nc(N3CCCCC3)c2n1 | inactive | inactive | – | – | inactive | – | inactive | 21.7 µM (active) | – | inactive | inactive | inactive | inactive | – | – | – | – | – | – | – |
| Cc1ccc(-c2cc(C(F)(F)F)nn2-c2ccc(S(N)(=O)=O)cc2)cc1 | – | inactive | 16.8 µM (active) | inactive | inactive | – | inactive | – | inactive | inactive | inactive | – | inactive | – | – | – | – | – | – | inactive |
| Clc1ccccc1C(c1ccccc1)(c1ccccc1)n1ccnc1 | – | – | 26.6 µM (active) and 33.2 µM (active) | inactive | inactive | – | inactive | – | inactive | inactive | inactive | – | – | 18.7 µM (active) | – | – | – | – | – | inactive |
| CNCCCC12CCC(c3ccccc31)c1ccccc12 | – | inactive | 26.4 µM (active) | 13.7 µM (active) | inactive | – | 18.8 µM (active) and 18.7 µM (active) | 27.6 µM (active) and 24.3 µM (active) | 16.8 µM (active) | inactive | inactive | – | – | 29.6 µM (active) | – | – | – | – | – | – |
